According to ChEMBL document CHEMBL3988442, “University of Dundee, Small-Polar-MMV Screening Library” (2021):
About 13,000 (27%) of roughly 48,000 compounds showed an effect of 50% or more. This is one part of the list.

These compounds were tested on Wolbachia pipientis (assay: Anti-Wolbachia Cell-Based Screen). Details: 5 µM.
Assay type: functional
Design: scale not given: in the data most compounds retested in dose-response had high values

Row | Compound | Percent Effect [%]
1 | Cc1ncsc1C(=O)N1CCC(c2ncncc2-c2ccnc(N)c2)C1 (stereo not drawn) | 113.1
2 | CCc1ccc(C(=O)N2CC[C@](C)(O)C(C)(C)C2)[nH]1 | -18.68
3 | CCOc1ccccc1-n1c(C2CCC2)n[nH]c1=O | 114.1
4 | Cn1cc(N2C(=O)CC[C@@H]3[C@H]2CCN3Cc2cccc(C#N)c2)cn1.O=C(O)C(F)(F)F.O=C(O)C(F)(F)F | 96.87
5 | COCCn1nc(C(=O)N2CCN(C)CC2C)ccc1=O (stereo not drawn) | -13.53
6 | CS(=O)(=O)NCCC(=O)Nc1ccccc1N1CCc2ccccc21 | 4.986
7 | Cc1ccc2cc(C3(O)CCN(C(=O)CSC(C)C)CC3)ccc2n1 | 8.492
8 | CN(Cc1ccco1)C(=O)NCc1ccnc(SC(C)(C)C)c1 | 12.7
9 | Cc1noc([C@@H]2C[C@H](NC(=O)NC(C)C)CN2C)n1 | -7.021
10 | CNC(=O)C1CN(c2ccnc(C)n2)CCN1Cc1ccccc1 (stereo not drawn) | 49.78
11 | Cc1cccc(C(=O)Nc2cccc3c2C(=O)NC3)n1 | -5.114
12 | Cc1ccc(CS(=O)(=O)Cc2nc(N)nc(N(C)C)n2)cc1 | 10.59
13 | CNC(=O)C1(CCCc2ccncc2)CCN1.O=C(O)C(F)(F)F (stereo not drawn) | 127.6
14 | Cc1cc(C(N)=O)ccc1NC(=O)N1CCN(c2cccs2)CC1 | 1.471
15 | O=C(O)C(F)(F)F.c1cc(CN2CCCn3cnc(COCC4CC4)c3C2)co1 | 3.975
16 | CCc1ccccc1C(=O)N1C[C@@H](CN2CCOCC2)[C@@H](CO)C1 | -4.214
17 | CCc1cnc(NCCSc2cnn[nH]2)nc1 | 4.76
18 | Cc1nn(C)c(C)c1C1COCCN1C(=O)NC1CC1 (stereo not drawn) | -3.324
19 | CN(C)CCn1c2c(ccc1=O)CC(NCc1cnn(C)c1)CC2.O=C(O)C(F)(F)F.O=C(O)C(F)(F)F (stereo not drawn) | 92.68
20 | COCC(NC(=O)NCc1sc(C)nc1C)c1ccco1 (stereo not drawn) | -12.64

Row | Compound | Percent Effect [%]
21 | Cc1nc2c(c(C)c1CC(=O)NCc1ccco1)c(=O)[nH]n2C | 144
22 | O=C(N1CCCC1)N1Cc2nccn2CC(COc2cccnc2)C1.O=C(O)C(F)(F)F (stereo not drawn) | 96.45
23 | CN(C)C(CNC(=O)c1ncoc1-c1ccccc1)c1ccsc1 (stereo not drawn) | -4.122
24 | CCOc1cccc(COC(=O)c2cc(Cl)ccn2)n1 | -4.3
25 | Cc1nc(C)n(CC2CCCCN2CCCN2CCCC2=O)n1 (stereo not drawn) | -1.453
26 | Cc1nc(-c2cnn(C)c2)sc1C(=O)NCc1ccc(C)n1C | -0.2397
27 | Cc1nnc(NCC(c2ccco2)N2CCCC2)c(C#N)c1C (stereo not drawn) | -0.3665
28 | CN(C)C(=O)NC[C@@H]1OC[C@H]2CN(Cc3cccc(F)c3)CC[C@H]21.O=C(O)C(F)(F)F | -1.144
29 | CCCn1nc(C(=O)N(C)Cc2nnc3n2CCC3)ccc1=O | -34.52
30 | CC(Cn1cncn1)NC(=O)Nc1ccc(COC2CCCC2)cc1 (stereo not drawn) | -11.48
31 | COCC(C)(C#N)NC(=O)COc1ccccc1 (stereo not drawn) | -21.26
32 | Cc1ncc(C(=O)NCCNC(=O)c2ccccc2)s1 | 117.1
33 | CCNc1cc2c(nn1)CCN(C(=O)Cc1c(C)noc1C)C2 | -1.817
34 | O=c1[nH]nc(CNc2ncc(Cl)cn2)[nH]1 | -6.867
35 | COCCN(C)C[C@@H]1CN(c2nnc(C(C)C)s2)C[C@@H]1CO | 6.543
36 | O=C1CN(c2ccc(CNC(=O)NCCO)cc2)CCN1 | 104.3
37 | CCN(CC)c1ccc(NS(=O)(=O)c2cnn(C(C)C)c2)cn1 | -6.938
38 | CC(C)c1cc(C2CCCN2C(=O)CN2C(=O)CCNC2=O)no1 (stereo not drawn) | 96.7
39 | CN1CCN(c2cccc(NC(=O)NCc3csc(N(C)C)n3)c2)C1=O | -9.852
40 | Cc1nc(CN2CCC(N(C)Cc3noc(C(C)C)n3)C2)cs1 (stereo not drawn) | 19.33

Row | Compound | Percent Effect [%]
41 | CN(C)c1ccc2c(c1)CN(C(=O)c1cnccn1)C2c1cnco1 (stereo not drawn) | 6.67
42 | CSCC(=O)N1CCc2nc(C)nc(NCc3ccccc3)c2CC1 | -12.22
43 | Cc1cccc(N2CC[C@@H]3CN(Cc4csc(C)n4)CCO[C@@H]3C2)n1.O=C(O)C(F)(F)F.O=C(O)C(F)(F)F | -4.327
44 | O=C(NC1COC2(CCN(Cc3cccs3)CC2)C1)c1ccccn1.O=C(O)C(F)(F)F (stereo not drawn) | -12.32
45 | COc1ccc(-c2nccc(C3CCCN3C)n2)cc1 (stereo not drawn) | 122.9
46 | Cn1cnnc1C1CCCN(C(=O)NCc2ccccc2)C1 (stereo not drawn) | -1.027
47 | CN1C[C@@H](C(=O)N(C)C)[C@@]2(CCc3ccccc3C(=O)N2)C1.Cl | 136.2
48 | CCCS(=O)(=O)N1CCC2(CCC(=O)N(CCc3cccnc3)C2)CC1 | -2.035
49 | CCOc1cc(NC(=O)N(C)Cc2ncnn2C)ccc1C | -12.81
50 | COc1ccc(C2=CCN(C(=O)CN(C)Cc3ccoc3)CC2)cc1 | 39.3
51 | CN(C)CC(=O)N1CCC2(CC1)COCCN(c1ncccn1)C2 | 104.4
52 | Cc1cnn(CC2CCCCN2CCn2cncn2)c1 (stereo not drawn) | -5.934
53 | CC(C#N)NS(=O)(=O)c1ccc2c(c1)N(C)CCC2 (stereo not drawn) | -3.388
54 | Cc1ccccc1C(=O)N1CCC2(CCC(C(=O)NCC3CC3)O2)CC1 (stereo not drawn) | 104
55 | O=C(C1CCC1)N1CCOc2cccc(F)c21 | -0.5451
56 | O=C(NCc1nc(NC2CCCC2)c2cc(Cl)ccc2n1)c1ccoc1 | 13.57
57 | Cc1ccc(NC(=O)NC(C)(C)c2noc(C)n2)cc1 | -4.171
58 | Cc1occc1C(=O)N1CCC2(CCCN(Cc3cccs3)C2)C1.O=C(O)C(F)(F)F (stereo not drawn) | -3.04
